PubChem BioAssay (NCATS)
Results filed as inconclusive are left out. Where a call stands in place of a potency, no number is given. The source made the active and inactive calls. Calls come from the whole dose curve; as a rule, active = well fitted inhibition curve with a large enough effect; inconclusive = small, poorly fitted or top-dose-only effect; inactive = flat fitted curve, though single readings scatter.

biological target: Calcium and integrin-binding protein 1 (Homo sapiens) (UniProt Q99828); assay: Primary qHTS for Identification of Calcium Integrin Binding Protein 1 (CIB1) Competitor (AID 1508620); settings: CIB1-GST / FITC-alphaIIb peptide fluorescence polarization; series mostly up to 114 µM;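 note: GST tagged CIB1 binding a fluorescein labelled alphaIIb integrin peptide tracer; top concentration of the series differs between compounds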
Sequence (Q99828 whole entry, looked up): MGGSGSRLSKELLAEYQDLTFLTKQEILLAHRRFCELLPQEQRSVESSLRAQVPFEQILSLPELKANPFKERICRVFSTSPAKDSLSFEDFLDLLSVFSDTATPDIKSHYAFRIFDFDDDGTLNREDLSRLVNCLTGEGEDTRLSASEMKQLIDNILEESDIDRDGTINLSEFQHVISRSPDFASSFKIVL
Procedure, shortened: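 Fluorescence polarization competition: CIB1-GST (1 uM final) preincubated with compound 15 min at room temperature, then FITC-labeled alphaIIb peptide (100 nM final) added for another 15 min. Polarization read at Ex 480/Em 540.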

Row | Compound | Potency
1 | COc1cc(/C=C2\C(=O)Nc3ccccc32)ccc1O | inactive
2 | NC(=O)C1CCN(c2nc(-c3ccccc3[N+](=O)[O-])cs2)CC1 | inactive
3 | CS(=O)(=O)c1ccc(C(=O)OCC(=O)N2CCOCC2)cc1[N+](=O)[O-] | inactive
4 | Cc1nc(NCc2ccc(-c3cccnc3)cc2)c2ccccc2n1 | inactive
5 | Brc1ccc(-c2csc(N3CCNCC3)n2)cc1 | inactive
6 | C[C@@](Cc1ccccc1)(C(=O)O)N1C(=O)c2ccc(C(=O)O)cc2C1=O | inactive
7 | Fc1ccc(-c2nc(-c3ccncc3)nc3ccccc23)cc1F | inactive
8 | O=C(Nc1ccc(-c2nc3ccccc3[nH]2)cc1)c1ccc(-c2ccccc2)cc1 | inactive
9 | O=C(Nc1cccc(-c2nn3c(=O)cc(N4CCNCC4)nc3s2)c1)c1ccncc1 | inactive
10 | O=C(Oc1cccnc1)c1cccs1 | inactive
11 | O=S(=O)(c1ccc2c(c1)OCCO2)N1CCCN(S(=O)(=O)c2c(F)cccc2F)CC1 | inactive
12 | COc1ccc(CN(Cc2ccccc2)S(=O)(=O)c2ccccc2)cc1COc1ccc(NC(C)=O)cc1 | inactive
13 | CCOC(=O)c1cccc(-n2cnc(/C=C3\NC(=O)N(CC(=O)O)C3=O)c2)c1 | inactive
14 | O=C1CCc2cc(S(=O)(=O)Nc3ccccc3Cl)ccc2N1 | inactive
15 | CC1=C(C(=O)Nc2ccccc2Cl)C(c2ccccc2Br)N=C(Nc2nc3ccccc3o2)N1 (stereo not given) | inactive
16 | CC(=O)Nc1sc2c(c1-c1cccc(F)c1)CCNC2 | inactive
17 | Cn1c2ccsc2c2ncn(Cc3ccc(F)cc3)c(=O)c21 | inactive
18 | CC(=O)NC(c1cc(F)c2cccnc2c1O)C(C)C (stereo not given) | inactive
19 | Cc1ccc(OCCn2c(CCNC(=O)c3cccc(C#N)c3)nc3ccccc32)cc1 | inactive
20 | CC1(C)CC(=O)C2=C(C1)NC(Nc1nc3ccccc3o1)=NC21CCCC1 | inactive

Row | Compound | Potency
21 | O=[S+]([O-])(c1ccc2c(c1)OCCO2)N1CCN([S+](=O)([O-])c2c(O)cc(F)cc2F)CC1 | inactive
22 | FC(F)(F)c1cccc(N2CCN(C(=S)Nc3nccc4ccccc34)CC2)c1 | inactive
23 | O=C1c2ccccc2C(=O)N1c1ccncc1 | inactive
24 | CC(C)Oc1ccc(-c2ccc(=O)n(CC(=O)NCCc3ccccc3)n2)cc1 | inactive
25 | Cc1ccnc(NC(=S)N2CCN(c3ccc(Br)cc3)CC2)c1 | inactive
26 | Brc1ccc(-c2csc(N3CCCCC3)n2)cc1 | inactive
27 | COc1ccc(Cn2c(C)nnc2-c2cnn(C)c2N)cc1OC | inactive
28 | O=C(O)c1cccc2c1C(=O)N(c1ccccc1)C2 | inactive
29 | O=S(=O)(c1ccc2c(c1)OCCCO2)N1CCN(S(=O)(=O)c2c(F)cccc2F)CC1 | inactive
30 | Cc1ccc(NS(=O)(=O)c2cc3c(cc2N2CCCCC2)NC(=O)CC3)cc1C | inactive
31 | O=C(NC(c1ccco1)c1cc(Cl)c2cccnc2c1O)c1ccc(F)c(F)c1 (stereo not given) | inactive
32 | C[C@@H](N)C(=O)Nc1cccc(-c2nn3c(=O)cc(N4CCNCC4)nc3s2)c1 | inactive
33 | COC(=O)c1nc(Nc2cc(F)cc(F)c2)nc(NC2CCCC2)n1 | inactive
34 | COc1ccc(-c2nc3ccccc3c(=O)n2Cc2ccc(CNC(=O)CO)cc2)cc1COc1ccc(NC(C)=O)cc1 | inactive
35 | Nc1ccc(S(=O)(=O)N2CCN(S(=O)(=O)c3c(F)cccc3F)CC2)cc1 | inactive
36 | O=C1CCCC2=C1C(c1[nH]ncc1Cl)N=C(Nc1nc3cc([S+](=O)([O-])N4CCCC4)ccc3o1)N2 (stereo not given) | inactive
37 | Cc1ccnc(NC(=S)N2CCNCC2)c1 | inactive
38 | Cc1cc(-c2nnc3n2CCCCC3)c(C)n1-c1ccc(C#N)cc1 | inactive
39 | O=C(Nc1ccc(N2CCOCC2)c(F)c1)Nc1nnc(-c2ccncc2)s1 | inactive
40 | Cc1cccc(-n2cnc3cc(C(=O)N4CCCC4)ccc32)c1 | inactive
